Assay [1] deals with Peroxisome proliferator-activated receptor delta (Homo sapiens) (UniProt Q03181). As to the kind of experiment: qHTS assay to identify small molecule agonists of the peroxisome proliferator-activated receptor delta (PPARd) signaling pathway (AID 743212; calls by dose curve). As to conditions: HEK293H PPARd-UAS-bla, beta-lactamase FRET ratio, 17 h; series mostly up to 62.6 µM. In a few lines: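 Cells expressing a UAS-driven beta-lactamase reporter (PPARd-bla HEK293H) were given test compounds after a 5 h settle and kept at 37 C. Reporter activity was then measured as FRET fluorescence using LiveBLAzer B/G substrate.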
Sequence of Peroxisome proliferator-activated receptor delta (Homo sapiens) (Q03181 whole entry, looked up): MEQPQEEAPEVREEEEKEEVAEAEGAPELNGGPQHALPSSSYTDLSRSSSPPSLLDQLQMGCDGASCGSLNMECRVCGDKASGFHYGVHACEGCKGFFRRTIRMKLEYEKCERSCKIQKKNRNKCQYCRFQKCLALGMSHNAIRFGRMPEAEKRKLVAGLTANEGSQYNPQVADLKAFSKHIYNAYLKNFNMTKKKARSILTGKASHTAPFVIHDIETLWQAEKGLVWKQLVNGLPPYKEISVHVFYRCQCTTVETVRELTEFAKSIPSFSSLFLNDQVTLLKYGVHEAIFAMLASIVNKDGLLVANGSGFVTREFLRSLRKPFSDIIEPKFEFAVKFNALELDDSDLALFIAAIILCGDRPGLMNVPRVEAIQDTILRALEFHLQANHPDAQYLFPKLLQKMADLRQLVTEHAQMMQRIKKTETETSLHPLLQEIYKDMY

Assay [2] can be described thus: qHTS assay to identify small molecule antagonists of the peroxisome proliferator-activated receptor delta (PPARd) signaling pathway - cell viability counter screen (AID 743213). Further: nearly all actives have a fitted effect of over 50% in size. Further: potency means the concentration at half of the fitted maximal effect. The conditions noted are these: PPARd-bla HEK293H viability, CellTiter-Glo luminescence, 17 h; series mostly up to 62 µM. In outline:
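Luminescence from CellTiter-Glo, added after the bla read and incubated 30 min at room temperature, gives viability of HEK293H PPARd-bla cells exposed to compounds for 17 h at 37 C with 300 nM L165041.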
(Quantitative high-throughput screening tests each substance at several concentrations.)

The target in assay [3] is Peroxisome proliferator-activated receptor delta (Homo sapiens) (UniProt Q03181). The assay is described as follows: qHTS assay to identify small molecule antagonists of the peroxisome proliferator-activated receptor delta (PPARd) signaling pathway (AID 743215; active means well fitted inhibition curve with a large enough effect in the signal ratio in the repeat runs, not every such curve was filed as active; the % refers to the signal ratio;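 further: cells stimulated with agonist L165041 at 300 nM final during compound exposure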). As to conditions: HEK293H PPARd-UAS-bla, beta-lactamase FRET ratio, antagonist, 17 h; series mostly up to 62 µM. In a few lines:
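Agonist L165041 (300 nM final) added with compound to PPARd-bla HEK293H UAS-bla reporter cells; 17 h incubation at 37 C. Read-out: LiveBLAzer FRET substrate, 2 h at room temperature, fluorescence intensity.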

Assay [4] addresses Bile acid receptor (Homo sapiens) (UniProt Q96RI1). The assay is described as follows: qHTS assay to identify small molecule antagonists of the farnesoid-X-receptor (FXR) signaling pathway (AID 743217; active means well fitted inhibition curve with a large enough effect in the signal ratio in the repeat runs, not every such curve was filed as active; the % refers to the signal ratio). As to conditions: HEK293T FXR-UAS-bla, beta-lactamase ratio, CDCA-stimulated, 16 h; series mostly up to 62.6 µM. In a few lines:
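Antagonist mode: chenodeoxycholic acid at 50 uM final stimulates a UAS-driven beta-lactamase reporter in HEK 293T FXR-bla cells during 16 h, 37C compound exposure. Read-out is FRET substrate fluorescence after 2 h at room temperature.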

A short description of assay [5]: qHTS assay to identify small molecule agonists of the farnesoid-X-receptor (FXR) signaling pathway - cell viability counter screen (AID 743218). Further: nearly all actives have a fitted effect of over 45% in size. Further: potency means the concentration at half of the fitted maximal effect. As to conditions: FXR-bla HEK293T viability, CellTiter-Glo luminescence, 16 h; series mostly up to 62.6 µM. In a few lines:
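Viability counter screen in the same wells: CellTiter-Glo luminescence, 30 min room-temperature incubation, measured after the beta-lactamase read. Cells were GeneBLAzer FXR-UAS-bla HEK 293T, compound-treated 16 h at 37C.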

In assay [6] the target is Bile acid receptor (Homo sapiens) (UniProt Q96RI1). As to the kind of experiment: qHTS assay to identify small molecule agonists of the farnesoid-X-receptor (FXR) signaling pathway (AID 743220; active means well fitted activation curve with a large enough effect in the signal ratio in the repeat runs, not every such curve was filed as active; the % refers to the signal ratio). The conditions noted are these: HEK293T FXR-UAS-bla, beta-lactamase FRET ratio, 16 h; series mostly up to 62.6 µM. In outline:
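FXR-UAS-bla HEK 293T cells carrying a UAS-driven beta-lactamase reporter were plated for 5 h at 37C/5% CO2, then exposed to DMSO-dissolved Tox21 10K compounds for 16 h at 37C. A LiveBLAzer B/G FRET substrate was loaded for 2 h at room temperature before fluorescence reading.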

A short description of assay [7]: qHTS assay to identify small molecule antagonists of the farnesoid-X-receptor (FXR) signaling pathway - cell viability counter screen (AID 743221; active means well fitted cell-killing curve with a large enough effect in the repeat runs, not every such curve was filed as active; further: nearly all actives have a fitted effect of over 50% in size; further: potency means the concentration at half of the fitted maximal effect). As to conditions: FXR-bla HEK293T viability, CellTiter-Glo luminescence, 16 h; series mostly up to 62.6 µM. In outline:
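After a 5 h settling period, FXR-bla HEK 293T cells receive compound and chenodeoxycholic acid (50 uM final) and incubate 16 h at 37 C; CellTiter-Glo luminescence, read after 30 min at room temperature, reports cell viability.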

Assay [8] deals with Vitamin D3 receptor (Homo sapiens) (UniProt P11473). The assay is described as follows: qHTS assay to identify small molecule agonists of the vitamin D receptor (VDR) signaling pathway (AID 743222; calls by dose curve). As to conditions: HEK293T VDR-UAS-bla, beta-lactamase FRET ratio, 16 h; series mostly up to 63.5 µM. In outline: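 Agonist mode, beta-lactamase reporter: fluorescence from LiveBLAzer B/G FRET substrate (2 h, room temperature) read after 16 h compound treatment at 37 C of VDR-bla cells, which were pre-incubated 4 h after seeding.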
Sequence of Vitamin D3 receptor (Homo sapiens) (P11473 whole entry, looked up): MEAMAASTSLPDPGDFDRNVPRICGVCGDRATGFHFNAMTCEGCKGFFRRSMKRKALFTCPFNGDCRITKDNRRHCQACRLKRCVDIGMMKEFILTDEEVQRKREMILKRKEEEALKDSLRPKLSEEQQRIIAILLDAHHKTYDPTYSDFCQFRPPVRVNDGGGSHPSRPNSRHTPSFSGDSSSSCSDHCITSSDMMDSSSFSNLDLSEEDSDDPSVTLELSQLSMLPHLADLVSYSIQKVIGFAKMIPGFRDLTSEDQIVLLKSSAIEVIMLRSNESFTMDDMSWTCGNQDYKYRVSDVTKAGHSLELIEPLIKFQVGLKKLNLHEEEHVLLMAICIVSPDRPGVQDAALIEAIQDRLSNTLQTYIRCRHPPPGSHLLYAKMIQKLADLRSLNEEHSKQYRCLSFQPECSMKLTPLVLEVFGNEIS

The target is the same in assay [9]. The assay is described as follows: qHTS assay to identify small molecule antagonists of the vitamin D receptor (VDR) signaling pathway (AID 743223; active means well fitted inhibition curve with a large enough effect in the signal ratio in the repeat runs, not every such curve was filed as active; the % refers to the signal ratio). As to conditions: VDR-UAS-bla HEK293T, beta-lactamase FRET ratio, 16 h; series mostly up to 61 µM. In a few lines:
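Reporter line VDR-bla; stimulus 1alpha,25-(OH)2 vitamin D3, 3 nM final; compound co-addition, 16 h 37C/5% CO2; LiveBLAzer B/G substrate 2 h RT; fluorescence intensity.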

Assay [10] is described as follows: qHTS assay to identify small molecule agonists of the peroxisome proliferator-activated receptor delta (PPARd) signaling pathway - cell viability counter screen (AID 743211). Further: nearly all actives have a fitted effect of over 55% in size. Further: potency means the concentration at half of the fitted maximal effect. The conditions noted are these: PPARd-bla HEK293H viability, CellTiter-Glo luminescence, 17 h; series mostly up to 62.6 µM. In a few lines: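 qHTS cell viability: PPARd-bla HEK293H; 17 h cpd, 37C; CellTiter-Glo, luminescence at 30 min RT.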

Results filed as inconclusive are left out. Activity calls are given as the source filed them. Unless noted, the call rests on the fitted dose curve; in most records, active means well fitted curve in the direction sought with a large enough effect in the repeat runs; inconclusive means weak or mixed curves; inactive means no such curve, though single readings can be large; an effect the other way counts as inactive or inconclusive.

Sequence of Bile acid receptor (Homo sapiens) (Q96RI1 whole entry, looked up): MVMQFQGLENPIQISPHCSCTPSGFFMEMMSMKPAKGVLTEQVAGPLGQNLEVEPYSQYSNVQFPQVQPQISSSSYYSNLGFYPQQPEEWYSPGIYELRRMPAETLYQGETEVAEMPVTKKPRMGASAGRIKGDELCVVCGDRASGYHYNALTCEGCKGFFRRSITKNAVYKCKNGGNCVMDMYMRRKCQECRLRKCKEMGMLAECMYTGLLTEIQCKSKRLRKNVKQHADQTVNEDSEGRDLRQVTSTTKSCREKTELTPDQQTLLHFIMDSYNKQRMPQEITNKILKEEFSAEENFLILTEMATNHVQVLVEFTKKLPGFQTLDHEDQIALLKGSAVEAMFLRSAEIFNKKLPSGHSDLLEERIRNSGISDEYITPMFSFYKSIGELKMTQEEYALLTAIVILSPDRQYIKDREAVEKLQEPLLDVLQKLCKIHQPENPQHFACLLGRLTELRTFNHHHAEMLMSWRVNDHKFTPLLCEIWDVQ

In the case of `CC1CCC(=O)C1=O` (stereo not given), the Potency entry in [1], in assay [2], in assay [3], in assay [4], in [5] and in assay [6] was “inactive” throughout. For the same compound, the Potency result in assay [7] and in [8] was “inactive” each time.

`CN(C)CCN(Cc1ccc(Cl)cc1)c1ccccn1`: the Potency entry in [1], in [3], in assay [4], in assay [6], in [7] and in assay [8] was “inactive” in each case. Further, the result in assay [9] was inactive.

On to `CO[C@@H]1[C@H](OC(=O)/C=C/C=C/C=C/C=C/C(=O)O)CC[C@]2(CO2)[C@H]1[C@@]1(C)O[C@@H]1CC=C(C)C`, for which the Potency entry in assay [1], in assay [2], in assay [3] and in assay [8] was “inactive” in each case. In addition, the Potency in [5] is 1.95 µM (active). For the same compound, the result in assay [9] was inactive.

As to `O=C(Nc1ccccc1)c1ccccc1O`, the Potency entry in [1], in [2], in assay [3], in assay [5] and in assay [7] was “inactive” each time.

`CCCCC(CC)COC(=O)COc1ccc(Cl)cc1Cl` (stereo not given): the Potency entry in assay [10], in assay [2], in assay [5], in assay [7] and in [8] was “inactive” throughout. In assay [9], the outcome was inactive.

As for `CC(C)OC(=O)C(C)N(C(=O)c1ccccc1)c1ccc(F)c(Cl)c1` (stereo not given), the Potency result in assay [1], in assay [2], in [5] and in [7] was “inactive” throughout. For the same compound, the result in [9] was inactive.

For `NC(=O)C(c1ccccc1)(c1ccccc1)[C@@H]1CCN(CCc2ccc3c(c2)CCO3)C1`, the Potency entry in assay [10], in [4], in assay [7] and in [8] was “inactive” throughout. Also, the outcome in assay [9] was inactive.

Take `C=CC(=O)OCCOc1ccccc1`: the Potency entry in assay [10], in assay [2], in [7] and in [8] was “inactive” in each case. Further, the outcome in assay [9] was inactive.

For `COc1cc(C(=O)OCCCN2CCCN(CCCOC(=O)c3cc(OC)c(OC)c(OC)c3)CC2)cc(OC)c1OC`, the Potency entry in assay [10], in assay [3], in [5], in assay [7] and in assay [8] was “inactive” throughout.

Regarding `CCCCCCCCCc1ccc(OCCOCCO)cc1`, the Potency result in assay [1], in assay [6], in assay [7] and in assay [8] was “inactive” throughout. Besides, in assay [2], the Potency is 20.5 µM (active). Also, in [9], the outcome was inactive.

As to `CCOC(=O)C(O)c1ccccc1` (stereo not given), the Potency result in assay [10], in assay [2], in assay [5] and in assay [7] was “inactive” each time. The result in assay [9] was inactive.

In the case of `Nc1cc(C(=O)O)c(O)c(S(=O)(=O)O)c1`, the Potency result in assay [10], in assay [2], in [5], in [7] and in assay [8] was “inactive” in each case. Also, in [9], the result was inactive.

Consider `CCO[Si](CCCCl)(OCC)OCC`, for which the Potency entry in [1], in assay [2], in assay [3], in assay [5] and in [7] was “inactive” in each case. The result in assay [9] was inactive.

As for `Clc1ccc(Cn2c(CN3CCCC3)nc3ccccc32)cc1`, in [10], the Potency is 29.8 µM (active). Besides, the result in assay [9] was inactive.

For the compound `CCCCCCCCCCCCCCCCCCOS(=O)(=O)O`, the values for the Potency in assay [10], in assay [2] and in assay [5] were 49 µM (active), 54.9 µM (active) and 34.7 µM (active), respectively. Moreover, the Potency entry in assay [8] is “inactive”. Further, the result in assay [9] was inactive.

Take `CN1CCC(N(Cc2cccs2)c2ccccc2)CC1`: in [1], the Potency result was “inactive”.

As to `CN(C)C(=O)NC1(c2ccccc2)CCN(CC[C@@]2(c3ccc(F)c(F)c3)CN(C(=O)c3ccccc3)CCO2)CC1`, the Potency entry in [1], in [2], in assay [3], in [4], in assay [6] and in assay [7] was “inactive” each time. The result in assay [9] was inactive.

For `C[C@@H]1C[C@H]2O[C@@]3(O[C@@H]2C(C)(C)O)[C@H](O)[C@@]2(C)[C@@H]4CC[C@H]5C(C)(C)[C@@H](O[C@@H]6OC[C@@H](O)[C@H](O)[C@H]6O)CC[C@@]56C[C@@]46CC[C@]2(C)[C@@H]13`, the Potency entry in assay [10], in assay [2], in assay [5], in assay [7] and in assay [8] was “inactive” throughout. Also, in assay [9], the outcome was inactive.

As for `C=CC(=O)OCCOCCOCCOCCOC(=O)C=C`, the Potency in [10] is 54.4 µM (active). Moreover, the Potency result in assay [2] and in assay [7] was “inactive” throughout.

Consider `CC(C)O.CC(C)O.CCOC(=O)/C=C(\C)O.CCOC(=O)/C=C(\C)O.[Ti]`, for which the Potency result in [10], in [2], in assay [5] and in assay [8] was “inactive” each time. Besides, the result in assay [9] was inactive.

As for `CN1C[C@H]2c3ccccc3Oc3ccc(Cl)cc3[C@@H]2C1`, the Potency result in [1], in assay [3], in assay [4], in assay [5], in assay [6] and in assay [7] was “inactive” each time. In addition, in assay [8], the Potency result is “inactive”. The outcome in assay [9] was inactive.

In the case of `CCN(CC)CCOC(=O)C(Cc1cccc2ccccc12)CC1CCCO1` (stereo not given), the Potency result in assay [10], in [2], in [5], in assay [7] and in assay [8] was “inactive” in each case. Besides, the outcome in assay [9] was inactive.

Take `CN(C)CCN(Cc1ccccc1)c1ccccn1`: the Potency result in assay [1], in assay [2], in [3], in assay [7] and in assay [8] was “inactive” throughout. The result in assay [9] was inactive.

Turning to `Brc1c2ccccc2cc2ccccc12`, the Potency result in assay [10], in assay [2], in assay [5] and in [7] was “inactive” each time. Further, in assay [9], the outcome was inactive.

As to `COc1cccc(N(C)C(=S)Oc2ccc3c(c2)CCCC3)n1`, the Potency result in assay [1], in [2], in [3], in assay [5], in assay [7] and in [8] was “inactive” throughout. In addition, the outcome in assay [9] was inactive.

As to `CCc1cc(C2=C(C(=O)O)N(c3ccccc3C(F)(F)F)S(=O)(=O)c3ccccc32)cc2c1OCO2`, the Potency result in assay [10], in [3] and in assay [7] was “inactive” each time.

In the case of `CC(=O)c1ccc2c(c1)N(CCCN(C)C)c1ccccc1S2`, the Potency result in assay [1], in assay [2] and in assay [3] was “inactive” each time.

As for `CCc1c(C(=O)NN2CCCCC2)nn(-c2ccc(Cl)cc2Cl)c1-c1ccc(Br)cc1`, the Potency is 12.3 µM (active) in [10], 24.5 µM (active) in assay [5] and 24.5 µM (active) in assay [7].

Turning to `OCc1cc(C(O)CNCCCCCCOCCCCc2ccccc2)ccc1O` (stereo not given), the Potency in assay [10] was 26.6 µM (active). The Potency entry in assay [3], in assay [6] and in [7] was “inactive” each time.

`Cc1ccc(C(=O)Oc2ccc(C(O)CNC(C)(C)C)cc2OC(=O)c2ccc(C)cc2)cc1` (stereo not given): in assay [10], the Potency was 29.8 µM (active). Moreover, the Potency entry in [6] and in [7] was “inactive” each time.

In the case of `CCCCNc1ccc(C(=O)OCCOCCOCCOCCOCCOCCOCCOCCOCCOC)cc1`, the Potency result in assay [1], in [2], in assay [4], in assay [5], in assay [6] and in assay [7] was “inactive” throughout. Further, in assay [8], the Potency entry was “inactive”. For the same compound, in [9], the result was inactive.
